Screen size: about 1,200 compounds; about 170 (14%) were called active. No rule for the calls is given here. Not all results are given here. Measured potencies and affinities stand elsewhere.
assay: E. coli Tat export inhibitors, dose response, cherry-pick, set 2, plate reader (AID 504941); details: E. coli Tat transport reporter; series mostly up to 38 µM; activity change, negative = inhibition: at the top concentration

Activity change, negative = inhibition, inactive:
CCCCCCc1ccc(N2C[C@H](Cc3ccccc3)[C@@H](CC(=O)NCc3ccc(OC)cc3)C2=O)cc1 29.2%
CCCOc1cc(C)c(S(=O)(=O)N2CCN(C)CC2)cc1C -6.77%
COc1ccc(OC)c(S(=O)(=O)NCCc2ccccc2)c1 -12.3%
COc1ccc(S(=O)(=O)NCc2ccco2)c2ccccc12 9.03%
COC(=O)C1=CN(C(C)C)C=C(C(=O)OC)C1c1cccc(OC)c1 12.3%
COc1ccc(N2C(=O)C3C4C=CC(C4)C3C2=O)nn1 (stereo not given) 2.9%
CCNC(=O)c1ccc(NS(=O)(=O)c2ccccc2)cc1 20.1%
Cc1ccc(-c2cc(C(=O)OCC(=O)N(C)c3c(N)n(Cc4ccccc4)c(=O)[nH]c3=O)c3ccccc3n2)o1 26%
N#CC1=C2SCC(O)(c3ccccc3)N2C(=O)CC1c1ccccc1F (stereo not given) -1.97%
COc1cc(NC(=O)C2CC(=O)NC3=C2C(=O)CC(C)(C)C3)c(OC)cc1Cl (stereo not given) 18.6%
Cn1c(C(=O)NCc2cccs2)cc2c(=O)n(C)c3ccccc3c21 8.97%
COC(C(=O)Nc1ccnn1C1CCN(Cc2ccc(C)o2)CC1)c1ccccc1 (stereo not given) 1.14%
O=C(c1n[nH]c2ccccc12)N1CCOCC1 2.16%
O=C(CSc1cccc[n+]1[O-])Nc1ccccc1C(F)(F)F 12.2%
C/C(Cn1nnc([N+](=O)[O-])n1)=N\NC(=O)c1ccc(O)cc1O 9.9%
CC1CCCCN1S(=O)(=O)c1ccc(NC(=O)c2ccco2)cc1 (stereo not given) 2.51%
CCn1c(C)nc2cc(C(=O)N/N=C/c3ccc(OC)c(O)c3)ccc21 -1.99%
COc1cccc(C2C(C(=O)OC(C)C)=C(C)Nc3ncnn32)c1 (stereo not given) 6.75%
CCN(CC)S(=O)(=O)c1ccc(=O)n(CC(=O)N2Cc3ccccc3CC2C(N)=O)c1 (stereo not given) -7.2%
CC(Sc1nc2ccccc2c(=O)n1C)C(=O)NC1CCCCC1C (stereo not given) -7.32%
Cc1nn(Cc2ccccc2Cl)c(C)c1NC(=O)c1ccn(C)n1 -0.679%
Cn1c(=O)oc2cc(S(=O)(=O)NCCN3CCCCCC3)ccc21 -0.08%
CC(C)Sc1nc2c(c(=O)[nH]c(=O)n2C)n1CCc1ccccc1 -6.57%
CCn1c(SCC(=O)Nc2ccc(OC)cc2)nc2c1c(=O)n(C)c(=O)n2C -3.88%
CCOCCOc1nc2c(c(=O)n(C)c(=O)n2C)n1Cc1ccc(C)cc1 9.39%
CN(C)c1nc(NCc2ccccc2)nc(SCC(N)=O)n1 -14.3%
O=C(CN1CCN(c2ccccc2)CC1)N1N=CCC1c1ccccc1 (stereo not given) -3.44%
Cc1nc2ccccc2c(=O)n1CCCO 16.5%
Cn1c(-c2ccccc2)cnc1N 7.04%
Cc1c(OCC(=O)NCCCN2CCOCC2)ccc2c1oc(=O)c1ccccc12 0.385%
CC(Sc1ccsc1[N+](=O)[O-])C(=O)N1CCN(c2ccccn2)CC1 (stereo not given) 8.43%
N#Cc1ccccc1S(=O)(=O)N1CCN(CC(=O)Nc2ccnn2C2CCCC2)CC1 12.7%
CCN(CC)C(=O)CSc1nc2ccccc2o1 8.86%
COC(=O)c1ccc(C2CC(=O)Nc3cc(OC)c(OC)cc32)cc1 (stereo not given) 1.38%
Cc1ccc(S(=O)(=O)N2CCOCC2)cc1NC(=O)c1cc2ccccc2oc1=O 10.6%
Cc1ccc(NC(=O)/C(=C/c2cccc([N+](=O)[O-])c2)NC(=O)C2CCCCC2)c(C)c1 19.2%
COc1ccc(CN2CSC(=S)N(Cc3ccccc3)C2)cc1 0.18%
Nc1cc(N)nc(SCc2ccc(Cl)cc2)n1 2.74%
O=C(CCCCCNC(=O)c1ccccc1)C[N+](=O)[O-] 9.54%
COCCCNc1nc2c(c(=O)[nH]c(=O)n2C)n1CC(O)COc1cccc(C)c1 (stereo not given) -25.7%
COc1ccc(NC(=O)c2ccc(Oc3ncccn3)cc2)cc1 9.5%
Cn1c(N)c(C(=O)COC(=O)CCCN2C(=O)c3ccccc3C2=O)c(=O)n(C)c1=O 13.1%
O=C(CN1CCN(c2ccccc2F)CC1)NC(=O)NCc1ccccc1 37.5%
COc1ccc(-c2cc(C(F)(F)F)c3c(n2)sc2c(O)cc(=O)[nH]c23)c(OC)c1 3.85%
Nc1ccccc1S(=O)(=O)NC1=NCCCCC1 7.97%
O=C(NCc1ccccc1)c1nc[nH]c1C(=O)N1CCN(c2ccccc2)CC1 -1.54%
CC1CCN(C(=O)c2[nH]cnc2C(=O)N[C@@H](C)C(=O)OC(C)(C)C)CC1 -3.97%
CC(C)(C)OC(=O)NCC(=O)N1CCC(C(=O)O)CC1 0.797%
CC(=O)Nc1ccc(NS(=O)(=O)c2ccc3ccccc3c2)cc1 17.6%
CCc1ccc(N2CC34C=CC(O3)C(C(=O)OC(C)C)C4C2=O)cc1 (stereo not given) 11.4%
COc1ccc(N=Cc2nc(-c3ccccc3)oc2OC(=O)c2ccccc2)cc1 -7.66%
COC(=O)c1c(NC(=O)C(=O)NCCCN2CCOCC2)sc2c1CCCC2 23.1%
Cc1nn2c(SCC(=O)c3cccs3)cc(C(C)(C)C)nc2c1-c1ccccc1 18.4%
O=C(O)c1ccc(NS(=O)(=O)c2cc(C(=O)O)ccc2Br)cc1 -5.5%
CC(C)(C)c1ccc(C(=O)n2cnc3ccccc32)cc1 -4.98%
Cc1ccc(CNC(=O)C2CCCN2C(=O)Nc2ccccc2)cc1 (stereo not given) 6.34%
O=C(O)C1CCCCN1S(=O)(=O)c1ccc(Cl)s1 (stereo not given) 3.43%
Cc1ccc(-n2nnnc2-c2cnc3cc4c(cc3c2C)OCO4)cc1 5.42%
Cc1ccc2nc(NNC(=O)c3ccc(S(=O)(=O)N4CCc5ccccc5C4)cc3)sc2c1 24.4%
O=C(CSc1nnc(-c2ccccc2)n1C1CCCCC1)N1CCCC1 14.9%
Cc1ccnc(NS(=O)(=O)c2ccc(NS(=O)(=O)c3ccccc3)cc2)n1 -7.87%
O=C(CN(Cc1ccco1)C(=O)c1ccccc1F)Nc1ccccc1C(F)(F)F -17.7%
CCc1cccc2c1NC(=O)C2(O)N1CCCC(C)C1 (stereo not given) -0.33%
COc1cccc(C(=O)Nc2cc([N+](=O)[O-])ccc2N2CCN(C)CC2)c1 -5.03%
Cc1cccc(NC(=O)CN(c2ccc(F)cc2)S(C)(=O)=O)c1 19.3%
CS(=O)(=O)N(CC(=O)NC1CCCC1)c1cccc(F)c1 -8.84%
COC(CN(C)C(=O)C1CCCN(S(=O)(=O)c2ccc3c(c2)oc(=O)n3C)C1)OC (stereo not given) 6.34%
CCOC(=O)c1c(NC(NC(C)=O)C(Cl)(Cl)Cl)sc(C(C)=O)c1C (stereo not given) -6.84%
CC(C)(CO)[C@@H](O)C(=O)NCCC(=O)O -1.7%
COc1ccc(-c2nc(C#N)c(NCC3CCCO3)o2)cc1OC (stereo not given) -5.51%
CCNc1nc(OC)nc(Oc2ccc(=O)n(-c3ccccc3)n2)n1 -15.9%
CCCCN(CCCC)C(=O)c1cn(CC)c2cc(N3CCN(C)CC3)c(F)cc2c1=O 282%
CC(C)(C)CC(=O)Nc1ccc(Nc2ccccc2)cc1 2.82%
CC(=O)Nc1cccc(-c2csc(Nc3cc(C)ccn3)n2)c1 -1.58%
Nc1ccc(S(=O)(=O)N2CCCc3ccccc32)cc1 12.9%
NC(=O)c1c(NC(=O)C(=O)N2CCOCC2)sc2c1CCC2 -18.1%
NC(=O)NC(=O)CSc1nc2sc(-c3ccccc3)cc2c(=O)n1-c1ccccc1 -2.99%
CCn1c(CCn2c3ccccc3c3ccccc32)n[nH]c1=S 11.1%
CCc1ccc(NC(=O)Nc2cc(C(=O)NCC3CCCO3)ccc2N2CC3CC(C2)c2cccc(=O)n2C3)cc1 (stereo not given) -5.94%
CCCN=C1N(CC)C[C@@H]2[C@@H]3C(=O)N(C)C(=O)[C@@H]3[C@](Cc3ccccc3)(C(=O)OC)N12 -26.9%
CC(NC(=O)Nc1nccs1)(C(F)(F)F)C(F)(F)F 22.2%
COc1ccc(C2C(C#N)=C(N)Oc3c2sc2nc(C)cc(C)c32)cc1 (stereo not given) 5.99%
COc1cc2c(cc1NC(=O)COC(=O)[C@@H](NC(=O)c1ccccc1)C(C)C)oc1ccccc12 -4.47%
Cc1cccc2c1cnn2C(=O)CCC(=O)N1CC(C)CC(C)C1 (stereo not given) 0.91%
CC(SCC(=O)Nc1ccc(F)cc1)c1nc2ccccc2c(=O)[nH]1 (stereo not given) 19.5%
O=C(c1ccco1)N1CCN(C(=O)c2ccc(CS(=O)c3ccc(F)cc3)o2)CC1 (stereo not given) -9.83%
Cc1nn2c(COc3ccc(NC(=O)c4ccccc4Cl)cc3)nnc2c2ccccc12 11.3%
O=C(O)c1ccc(N/N=C/c2ccc(-c3ccccc3)cc2)cc1 -7.88%
COc1cccc(CN(C(=O)Cc2c[nH]c3ccccc23)C(C(=O)NC2CCCCC2)c2ccc(C)o2)c1 (stereo not given) 0.794%
CCc1cccc(CC)c1NC(=S)NCC(c1cccnc1)N(C)C (stereo not given) 23.3%
COc1ccc(-c2ccc(-c3noc(-c4ccccc4OC)n3)c(OC)n2)cc1 32.1%
N#Cc1cccc(C(=O)OCC(=O)NCc2ccco2)c1 26.4%
CCOc1ccc(NC(=O)c2ccc(NC(=O)c3cn4c5c(c(N6CCN(C)CC6)c(F)cc5c3=O)OCC4C)cc2)cc1 (stereo not given) 53.8%
O=C(c1ccco1)N1CCCC(c2nc3c(nnn3Cc3ccc(F)cc3)c(=O)[nH]2)C1 (stereo not given) -15.7%
CCOC(=O)N1CCC(N(CCN(C)C)C(=S)Nc2ccc(Oc3ccccc3)cc2)CC1 -6.93%
Cc1noc(NS(=O)(=O)c2ccc(NC(=O)c3ccoc3C)cc2)c1C 19.6%
C=CCOc1ccccc1CN1CCC(n2nccc2NC(=O)C2CC2)CC1 -53.1%
O=C(CSc1nccn1Cc1ccccc1)NC1CCCC1 1.77%
O=C(NNC(=S)Nc1cccc(Cl)c1)c1ccccc1OC(F)F 21.6%
COc1ccc(C2CC(=O)Nc3n[nH]c(-c4ccccc4)c32)cc1OC (stereo not given) 23.4%
CCc1ccc(N2CC(C(=O)N3CCN(c4ccccn4)CC3)CC2=O)cc1 (stereo not given) 23.1%
COc1ccc(-c2nnc(Nc3ccc(CC(N)=O)cc3)c3ccccc23)cc1 -7.23%
CCC(=O)NC(c1ccccc1Cl)c1c(O)ccc2ccccc12 (stereo not given) 0.404%
Cc1cc(C)n(CCCNC(=O)COc2ccc([N+](=O)[O-])cc2)n1 -36.6%
COc1ccccc1NS(=O)(=O)c1cc(NC(C)=O)ccc1N1CCCCC1 1.54%
